Compounds with a hit are over-represented: about 12% of the library has one in this group of screens.
PLK1 PBD inh – inhibitors of human PLK1 polo-box domain binding; Potency, µM, without a hit: max response, negative = inhibition, actives largely listed as inhibitors; Plk1 PBD binding of FITC phosphopeptide, fluorescence polarization; P53350; AID 720504; 360,000 tested, 2.8% active; note: potency is the fitted concentration of half-maximal effect; series mostly up to about 57 µM; % is set by controls: 0 for no effect and ±100 for the full control effect; nearly all actives have a fitted effect of over 65% in size
HP1b chromo inh – inhibitors of HP1-beta chromodomain binding to methylated histone tails. 390,000 tested, 0.56% active. Potency, µM (highest dose often 114 µM), for the others: at the top dose activity change, negative = inhibition, usual class: inhibitors. AlphaScreen HP1-beta / biotin-H3K9me3 peptide binding; note: potency is the fitted concentration of half-maximal effect; nearly all actives have a fitted effect of over 70% in size
Target sequence (P83916 whole entry, looked up): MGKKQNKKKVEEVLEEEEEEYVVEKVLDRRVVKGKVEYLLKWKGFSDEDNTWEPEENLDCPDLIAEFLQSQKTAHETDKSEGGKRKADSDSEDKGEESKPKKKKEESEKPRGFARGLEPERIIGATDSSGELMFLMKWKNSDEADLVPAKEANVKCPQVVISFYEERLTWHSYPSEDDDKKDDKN
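HP1-beta protein (50 nM final) preincubated 30 min at room temperature with biotinylated H3(1-18)K9me3 peptide (50 nM) in PBS pH 7.4, 0.01% Tween-20, then compound added for 30 min. AlphaScreen streptavidin donor/nickel chelate acceptor beads (10 ug/mL final), 30 min dark, luminescence read.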
PI5P4K alpha inh – inhibitors of human PI5P4K alpha; PI5P4Kalpha enzyme, ADP-Glo luminescence, 60 min; hits give low values; max response, %; 330,000 tested, 1.2% active; AID 652105; active = max response of -50% or lower; inconclusive = between -30% and -50%; inactive = -30% or higher; note: value at the top dose of about 77 µM; % is set by controls: 0 for no effect and ±100 for the full control effect
Target sequence (P48426 whole entry, looked up): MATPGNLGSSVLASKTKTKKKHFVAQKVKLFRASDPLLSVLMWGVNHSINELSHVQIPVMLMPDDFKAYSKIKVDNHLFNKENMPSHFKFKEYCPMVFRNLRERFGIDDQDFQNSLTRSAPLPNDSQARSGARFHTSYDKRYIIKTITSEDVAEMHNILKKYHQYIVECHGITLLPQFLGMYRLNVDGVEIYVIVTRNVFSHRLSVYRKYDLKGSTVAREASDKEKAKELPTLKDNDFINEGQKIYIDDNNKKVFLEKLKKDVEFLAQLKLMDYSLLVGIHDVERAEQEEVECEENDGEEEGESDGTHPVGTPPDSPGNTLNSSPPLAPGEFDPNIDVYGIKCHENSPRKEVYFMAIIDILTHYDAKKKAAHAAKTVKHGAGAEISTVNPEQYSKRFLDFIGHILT
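Luminescence from ADP-Glo served as readout of PI5P4Kalpha activity in a qHTS format. Reaction: enzyme, substrate, compound, ATP at 5 microM final, 60 min at RT.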
JMJD2A Tudor inh – JMJD2A Tudor domain (human) inhibition. O75164. AlphaScreen JMJD2A-Tudor / H3K4me3 peptide binding. Potency, µM (series often up to 114 µM), for inactives: at the top dose activity change, negative = inhibition, usual class: inhibitors. 390,000 tested, 4.4% active. AID 504339; note: potency is the fitted concentration of half-maximal effect; % is set by controls: 0 for no effect and ±100 for the full control effect; nearly all actives have a fitted effect of over 50% in size
G9a inh – inhibitors of human histone lysine methyltransferase G9a; Potency, µM (series often up to 102 µM), for inactives: at the highest dose activity, negative = inhibition, most hits filed as inhibitors; Q96KQ7; G9a H3K9 monomethylation, AlphaScreen, 2 h; 350,000 tested, 8.8% active; note: potency is the fitted concentration of half-maximal effect; % is set by controls: 0 for no effect and ±100 for the full control effect; nearly all actives have a fitted effect of over 75% in size
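G9a (20 nM) preincubated 15 min RT with compounds, then 500 nM biotinylated H3K9 peptide and 20 uM SAM added; 2 h RT reaction. Monomethyl-H3K9 product detected by AlphaScreen with anti-H3K9me1 antibody, streptavidin donor and anti-rabbit IgG acceptor beads.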
BAZ2B block – blocks human BAZ2B | Potency, µM (highest dose often 114 µM), without a hit: top-dose activity change, negative = inhibition, actives largely listed as inhibitors | AlphaScreen BAZ2B-H3K14Ac peptide displacement | Q9UIF8 | 360,000 tested, 4.4% active; note: potency is the fitted concentration of half-maximal effect; % is set by controls: 0 for no effect and ±100 for the full control effect; nearly all actives have a fitted effect of over 60% in size
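Inhibition is scored as reduced AlphaScreen emission. The BAZ2B/b-H3(5-23)K14Ac complex (50 nM each) in PBS pH 7.4, 0.01% Tween-20 meets compound (up to 110 uM) for 30 min at RT before bead addition.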
The depositor's hits bear a star; ? = inconclusive; . = no result shown; [ ] = dose if it differs, or a comment. Unless noted, calls come from the whole dose curve; as a rule, active = well fitted curve in the direction sought with a large enough effect; inconclusive = small, poorly fitted or top-dose-only effect, or another doubt; inactive = no such curve, though single readings can be large; an effect the other way counts as inactive or inconclusive.

SMILES | PLK1 PBD inh | HP1b chromo inh | PI5P4K alpha inh | JMJD2A Tudor inh | G9a inh | BAZ2B block
Cc1ccc([N+](=O)[O-])c(OCCN2CCc3ccccc3C2)c1 | -7% | ? | 1 | 20µM* | 10µM* | 50µM*
COc1ccc(-c2nc(N3CCN(C)CC3)sc2-c2ccc(OC)cc2)cc1 | -1% | 50µM* | 12 | 22µM* | 14µM* | 28µM*
C=CCNCCOCCSc1ccc(Cl)cc1 | 0% | ? | 5 | 3.2µM* | 7.9µM* | ?
CC(=O)c1ccc(S(=O)(=O)N2CCCC2)cc1 | -11% | 6% | . | -11% | -61%[59 µM] | 14%
Cc1ccc(-c2onc(C)c2C)cc1S(=O)(=O)NCc1ccc(N(C)C)cc1 | . | ? | . | 40µM* | 11µM* | 35µM*
COc1ccc(C(C#N)N2CCC(c3ccccc3)=N2)cc1OC (configuration not stated) | -12% | 39% | -13 | -15% | 18µM* | -3%
CCN(CC)c1ccc(NS(=O)(=O)c2ccc(-c3cnc(C4CC4)o3)cc2)c(C)c1 | . | ? | . | 18µM* | ? | 14µM*
Cc1oc2c(c1C(=O)NCc1cccnc1)C(=O)c1ccccc1C2=O | -10% | 29% | -1 | -17% | . | -5%
CCOc1ccc(CCNC(=O)CCCn2c(=O)c3cccn3c3cccnc32)cc1OCC | 6% | 61% | -2 | -19% | 13% | 2%
Cc1cc2c(s1)c1cnn(Cc3ccc(F)c(F)c3)c(=O)c1n2C | . | . | . | -12% | . | .
Cc1ccnc(NS(=O)(=O)c2ccc(NC(=O)Cc3cccs3)cc2)n1 | ? | -33% | -83* | 32µM* | 5%[12.7 µM] | 50µM*
NC(=S)NNC(=O)Nc1cccc(Cl)c1 | -7% | 26% | -8 | ? | 8.9µM* | 4%
CN(C)CCCN(C(=O)CCc1ccccc1)c1nc2c(F)cccc2s1 | 5% | 22% | 14 | -23% | ? | -28%
CCn1cc(/C=C(\NC(=O)c2cc(OC)c(OC)c(OC)c2)C(=O)N2CCOCC2)c2ccccc21 | 7% | . | 0 | . | . | .
CCc1ccc(-n2c(C)n[nH]c2=S)cc1 | -7% | 8% | -4 | 3.5µM* | -48% | 1%
C#CCOCCOCCOCCNc1nc(N2CCN(C(=O)[C@H]([C@@H](C)CC)n3cc([C@@H](N)Cc4ccc(O)cc4)nn3)CC2)nc(N2CCN(C(=O)[C@H](Cc3ccc(O)cc3)n3cc([C@@H](N)CC(C)C)nn3)CC2)n1 | 5% | 8% | -8 | 14µM* | ? | 56µM*
Cc1ccc(C)c(N2CCN(C3=C(c4ccccc4)C(=O)c4ccccc43)CC2)c1 | . | ? | . | 2.5µM* | 3.2µM* | ?
COc1ccc(Cc2nnc(SCC(=O)Nc3c(C)cccc3C)[nH]c2=O)cc1 | -3% | 19% | 5 | -3% | -1% | 10%
Cc1o[nH]c(=O)c1CCC(N)C(=O)O (configuration not stated) | . | . | . | . | 22%[59 µM] | .
CC(=O)Nc1nc(=S)ss1 | 24µM* | -41% | -58* | -34% | ? | 1%
Cc1cc(C)cc(C(=O)Nc2nnc3n2CCS3)c1 | . | 20%[57 µM] | . | -23% | 8%[59 µM] | ?
Cn1c(CCC(=O)Nc2cc(S(C)(=O)=O)ccc2Cl)nc2cc(S(=O)(=O)N3CCOCC3)ccc21 | ? | 6% | -1 | -14% | 10µM* | 79µM*
O=C(Nc1ccc(Cl)cc1)Nc1ccc(Br)cn1 | 30µM* | 12% | -21 | ? | -11% | 1%
COc1ccc(C(=O)N/N=C/c2ccc(OC)c(CN3CCc4cc(OC)c(OC)cc4C3C)c2)cc1 (configuration not stated) | 5% | 9% | -7 | -21% | -25% | -18%
Cc1ccccc1NC(=O)Cc1nc(COC(=O)c2ccc(Cl)nc2)cs1 | -7% | 2% | 1 | -18% | ? | -4%
SMILES | PLK1 PBD inh | HP1b chromo inh | PI5P4K alpha inh | JMJD2A Tudor inh | G9a inh | BAZ2B block
CCN(CC)CCC(C)OC(c1ccccc1)c1ccccc1 (configuration not stated) | 8% | 25% | 7 | 25µM* | ? | -39%
Cc1cc2c(cc(C(=O)OC(C(=O)NCc3ccco3)C(C)C)n2C)o1 (configuration not stated) | -7% | -15% | . | ? | 40µM* | ?
COc1ccc(-n2c3c(cc(-c4nc(-c5ccc(C)cc5)cs4)c2=O)C(=O)CC(C)(C)C3)cc1 | . | 76% | . | 3% | 2%[59 µM] | 7%
Cc1nc2cnc(Oc3ccccc3)nc2n(Cc2cccs2)c1=O | . | . | . | . | 10%[0.501 µM] | .
Cc1cccc(N2CCN(C(=O)CN3CCOc4ccccc43)CC2C)c1 (configuration not stated) | -10% | -15% | -10 | ? | 50µM* | ?
COc1ccc(Cn2nnnc2C(c2ccc(N(C)C)cc2)N2CCC(C)CC2)cc1 (configuration not stated) | 8% | -48% | 2 | 45µM* | -121%[59 µM] | 28µM*
CC(C)CCNC(=O)C1CCN(S(=O)(=O)c2ccc3nc4c(c(C(=O)O)c3c2)CCCCC4)CC1 | -8% | 31% | 8 | -5% | -9% | -20%
Cn1cccc1CC(=O)N/N=C/c1cc([N+](=O)[O-])ccc1Cl | -9% | -2% | -28 | -21% | 45µM* | ?
COc1ccc(C2=CC3=C(Br)C(=O)C(C)(O)C(=O)C3=CO2)cc1 (configuration not stated) | ? | -21% | -83* | ? | ? | -36%
Cc1ccnc(SC2CC(=O)N(c3ccc(Br)cc3)C2=O)n1 (configuration not stated) | -5% | 21% | 8 | -13% | . | 4%
O=[N+]([O-])c1cccc(-c2csc(Nc3ccccc3)n2)c1 | -20% | -25% | 8 | ? | 40µM* | ?
Cc1nc2ccccn2c1/C(O)=C1\C(=O)C(=O)N(CCN2CCOCC2)C1c1ccncc1 (configuration not stated) | -6% | 2% | 9 | 25µM* | ? | ?
COC(=O)c1cccc(NC(=O)CSc2nc(O)c(-c3ccccc3)c(=O)[nH]2)c1 | -10% | 22% | -27 | -24% | 71µM* | ?
CC(C)CNC(=O)C(=O)Nc1c2c(nn1-c1ccccc1)CS(=O)(=O)C2 | . | -20% | . | ? | ? | -28%
COc1ccc(-c2cc(C(F)(F)F)nc(S(=O)(=O)CCCC(=O)Nc3cccc(O)c3)n2)cc1OC | -26% | 62% | -7 | -7% | -44%[59 µM] | -7%
CCC(=O)N1CCCc2cc(S(=O)(=O)N3CCC(C(=O)Nc4ccc(F)c(F)c4)CC3)ccc21 | . | 6%[57 µM] | . | -8% | 5%[59 µM] | -6%
C=CCc1ccc(OCCCCCN2CCOCC2)c(OC)c1 | 3% | ? | 2 | 3.5µM* | 13µM* | 50µM*
Cc1c(Cc2ccc3c(c2)OCO3)sc(NC(=O)c2ccc3ccccc3c2)c1C(N)=O | 13µM* | -2% | -7 | -9% | 6.3µM* | -6%
O=C(Nc1ccc(CN2CCOCC2)cc1)c1ccco1 | 0% | 21% | 0 | -4% | -16% | -14%

Bioassay records: PubChem, National Center for Advancing Translational Sciences (NCATS)
